# Results filed as inconclusive are left out. A number with no mark means an inactive call. Calls come from the whole dose curve; as a rule, active = well fitted cell-killing curve with a large enough effect; inconclusive = small, poorly fitted or top-dose-only effect, or effect the other way; inactive = no such curve, though single readings can be large or run the other way.
# Assay: MultiTox-Fluor Cytotoxicity Assay - LYMP1-002 - Dead Cells (AID 960);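 note: cells exposed to compound for 16 h at 37 °C; 0% = DMSO and 100% = tetraoctylammonium bromide; nearly all actives have a fitted effect of over 60% in size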
# Conditions: LYMP1-002 lymphoblastoid cells, dead-cell protease fluorescence; series mostly up to 46.1 µM; cytotoxicity (dead cells): at the top concentration
# Description: NIH Chemical Genomics Center [NCGC]
# NIH Molecular Libraries Screening Centers Network [MLSCN]
# National Institutes of Environmental Health Sciences [NIEHS]
# National Toxicology Program [NTP]
# We have developed a 1536-well cell-based assay for quantitative high throughput screening (qHTS) against a number of cell lines to determine in vitro cytotoxicity of small molecules. This particular assay uses a human lymphoblastoid cell line (LYMP1-002) purchased from Coriell Institute.
# NCGC Assay Protocol Summary:
# The MultiTox-Fluor Cytotoxicity Assay (Promega) is a homogeneous method to simultaneously measure the relative number of live and dead cells in culture by detecting changes in cell membrane integrity. There are two fluorogenic peptide substrates in the assay reagent. Viable cells are determined when the cell-permeant substrate (GF-AFC) enters the cell and is cleaved by protease from live cells resulting in liberated fluorophore. This live-cell protease activity restricted to viable cells is proportional to cell number. The dead cells are determined by using fluorogenic cell-impermeant peptide substrate (bis-AAF-R110) which cleaved by dead cell proteases leaking from damaged cell membrane.
# Using the MultiTox-Fluor Cytotoxicity Assay, the relative number of dead cells was measured in the lymphoblastoid cell line with complete culture medium following compound treatment for 16 hours. The assay was performed in opaque black Kalypsys 1536-well plates. In the screen, tetraoctylammonium bromide was used as positive control. Library compounds were measured for their ability to cause acute toxicity in the cell line, as reflected by an increase in dead cell protease activity, in a concentration-dependent manner. Data were normalized to the controls for basal activity (DMSO only) and 100% stimulation (15 uM tetraoctylammonium bromide). AC50 values were determined from concentration-response data modeled with the standard Hill equation.
# qHTS protocol for MultiTox-Fluor Cytotoxicity assay
# [Step] [Parameter] [Value] [Description]
# 1. Reagent; 5 uL; 2500 lymphoblastoid cells/well
# 2. Time; 5 hr; 37 C incubation
# 4. Controls; 23 nL; Tetraoctylammonium bromide 6.4pM to 92 uM
# 5. Time; 16 hr; 37 C incubation
# 6. Reagent; 5 uL; MuliTox-Fluor Assay reagent
# 7. Time; 60 min; Room Temperature
# 8. Detection; dead-cell fluorescence (Ex/Em=485/520); EnVision plate reader
# Keywords: cytotoxicity, lymphoblastoid cell line, fluorescence, NTPHTS, NTPHTS_NCGC, NIEHS, EPA, DSSTox, MLSMR, MLSCN, NIH Roadmap, qHTS, NCGC
row,SMILES,cytotoxicity (dead cells) [%]
1,O=C1C(c2[nH]c3ccccc3c2O)=Nc2ccccc21,-0.871
2,CCN(CC)C(=O)c1cccc(C)c1,22.3
3,CCCCOC(=O)c1ccc(N)cc1,-3.95
4,CC(=O)Nc1ccccc1,29.5
5,CC(=O)Nc1ccc(C(=O)O)cc1,16.8
6,CC(=O)OCC(COC(C)=O)OC(C)=O,-7.14
7,CCCCCC(N)=O,22
8,FC(F)(F)C(Cl)Br (stereo unspecified),2.54
9,CCCC(O)C(CC)CO (stereo unspecified),6.3
10,Cc1cc(C)nc(NS(=O)(=O)c2ccc(N)cc2)n1,7.5
11,COc1ccc(O)cc1,19.2
12,CC(=O)NS(=O)(=O)c1ccc(N)cc1,-15
13,Nc1ccc(S(=O)(=O)c2ccc(N)cc2)cc1,13.5
14,CC(=O)Nc1cccc(O)c1,8.37
15,O=C1c2cccc(O)c2C(=O)c2c(O)cccc21,-3.23
16,CC1CC(OC(=O)c2ccccc2O)CC(C)(C)C1 (stereo unspecified),23
17,C=CCNC(N)=S,-5.51
18,O=C(O)CCCCC1CCSS1 (stereo unspecified),-1.2
19,Cc1cc(=O)[nH]c(=S)[nH]1,10
20,CCCCCCCC(=O)OCC(COC(=O)CCCCCCC)OC(=O)CCCCCCC,18.5
21,O=C(c1ccccc1)C(O)c1ccccc1 (stereo unspecified),5.22

# — PubChem BioAssay (NCATS)
